Screening data: PubChem BioAssay, National Center for Advancing Translational Sciences (NCATS)
Sampled rows, rich in hits. Any-hit rate of the full collection: about 3.6%.
D1 PAM = potentiators of human D1 dopamine receptor | potentiation, % at 10 µM | 0.036% of 360,000 active | HEK293 TREx D1 cells, calcium flux, dopamine EC20 potentiation | P21728; in the data active = potentiation above about 30%; note: 0% is about no effect
Target sequence (P21728 whole entry, looked up): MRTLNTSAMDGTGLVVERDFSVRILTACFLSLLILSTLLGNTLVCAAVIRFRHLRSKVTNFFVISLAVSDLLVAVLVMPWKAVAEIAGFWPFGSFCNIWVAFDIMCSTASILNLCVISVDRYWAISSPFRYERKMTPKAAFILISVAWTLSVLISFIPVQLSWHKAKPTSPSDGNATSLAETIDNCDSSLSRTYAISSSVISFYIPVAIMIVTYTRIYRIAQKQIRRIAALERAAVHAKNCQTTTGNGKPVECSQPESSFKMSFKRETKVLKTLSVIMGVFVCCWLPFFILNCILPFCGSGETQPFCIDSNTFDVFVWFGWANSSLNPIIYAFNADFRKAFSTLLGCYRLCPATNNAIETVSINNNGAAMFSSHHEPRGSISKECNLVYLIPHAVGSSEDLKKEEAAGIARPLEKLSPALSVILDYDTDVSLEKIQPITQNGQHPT
D1 antag = human D1 dopamine receptor antagonism | AID 504652 | activity change, negative = inhibition, % at 10 µM | 3.2% of 360,000 active | HEK293 TREx D1 cells, calcium flux, dopamine EC80; active compounds read low | P21728; in the data active = activity change below about -30%; note: % is set by controls: 0 for no effect and ±100 for the full control effect
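Tetracycline-induced HEK293 T-REx cells with force-coupled D1 receptor were loaded with a no-wash calcium dye. Compound was added after a 10 s baseline and read kinetically for 180 s; EC80 dopamine was then added and calcium flux followed another 180 s.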
D1 agonist = agonists of human D1 dopamine receptor; activation, % at 2 µM; P21728; 1% of 360,000 active; HEK293 T-REx D1 cells, calcium flux, agonist mode; note: 0% is about no effect
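Tetracycline-induced HEK293 TREx D1 cells, force-coupled to calcium signalling, were dye-loaded with a no-wash calcium kit. Compound was pin-added after a 10 s baseline. Fluorescence was read kinetically at 1 cycle/s for 180 s, with calcium rises flagged as agonism.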
TRHR ag = activates the human TRH receptor; 0.18% of 360,000 active; TRHR cells, calcium flux fluo-8, FDSS agonist mode; AID 493084; activation, % at 2 µM; P34981; note: 0% is about no effect
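TRHR-expressing cells loaded with fluo-8 calcium dye; 23 nL library compound pin-transferred, kinetic FDSS fluorescence (Ex 480/Em 530) recorded about 180 s for agonist-induced calcium release, before a 10 nM TRH EC20 addition for potentiator mode.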
TRHR PAM = allosterically enhances the human TRH receptor; 0.66% of 360,000 active; enhancement, % at 2 µM; AID 493056; P34981; TRHR cells, fluo-8 calcium fluorescence, EC20 TRH enhancement; in the data active = enhancement above about 30%; note: 0% is about no effect
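Enhancer read-out: after compound pinning and an initial kinetic agonist-mode read, an EC20 of TRH (10 nM final) was injected and fluo-8 calcium signal (Ex 480/Em 530) followed at 1 s/cycle for 100 cycles in TRHR-expressing cells.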
LDHA inh = inhibitors of human lactate dehydrogenase A; 0.15% of 480,000 active; purified LDHA, NADH/diaphorase-resazurin fluorescence; active compounds read low; activity change, % (values are at about 110 or 230 µM); AID 1347041; in the data active = activity change below about -30%;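 note: plate controls were DMSO wells for no effect and wells without enzyme for full effect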
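Resorufin fluorescence (ex540/em590), read at 0 and 20 min after diaphorase/resazurin addition, reports the NADH left after a 5 min room-temperature reaction of 2 nM human LDH5 with 0.06 mM NADH and 0.2 mM pyruvate.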
* marks the source's active call; other numbers are inactive results; x = no result shown; ! = not active in a repeat. Cut-off read from the data, not from the text of the source, unless noted: active = activation above about 30%; inactive = the rest.

SMILES	D1 PAM	D1 antag	D1 agonist	TRHR ag	TRHR PAM	LDHA inh
Cc1cc(NS(=O)(=O)c2ccc(NC(=O)COc3ccc(Br)cc3C)cc2)no1	-1.1	4.1	1.2	-1.1	3.6	-3.9
COCCCNC(=S)N1CCCN(c2nc3cc(C)c(C)cc3cc2C#N)CC1	-1.1	6.8	-0.1	-1.2	1.9	-3.2
O=C(CCCc1nc2ccccc2s1)NC1CCSc2c(F)cccc21 (stereo not drawn)	x	x	x	x	x	-3.0
Cc1ccc(OCC(=O)Nc2cc(C)on2)c([N+](=O)[O-])n1	4.6	4.5	1.0	1.1	-5.2	-1.8
CC(C)Sc1ccc2nn(CC(=O)Nc3ccc(Cl)cc3)c(=O)n2n1	x	x	x	x	x	9.1
CCCCN1C2CCCC1CC(NC(=O)c1cccc(Cl)c1)C2 (stereo not drawn)	-3.4	-34.7*	0.6	0.5	3.8	1.0
CC(=O)N1CCN(C(=O)CCc2c[nH]c3ccccc23)CC1	-12.4	-34.1*	0.2	0.7	0.0	-2.7
CC(C)C(=O)Nc1nnc(S(=O)(=O)N2CCCCCC2)s1	-0.9	-31.8*!	0.5	1.4	7.4	-4.6
N#Cc1ccc(C(=O)/C=C/c2ccc3c(c2)OCCO3)cc1	x	x	x	x	x	6.1
O=S(=O)(c1ccc(F)c(F)c1)N1CCN(Cc2ccc3c(c2)CCO3)CC1	x	x	x	x	x	1.3
O=C(Nc1ccc(S(=O)(=O)N2CCOCC2)cc1)c1ccc(F)cc1	-4.0	4.7	6.9	0.5	-4.2	-1.0
COc1c(C2CC(=O)Nc3c2ncn3-c2cccc(C(F)(F)F)c2)cc2c(c1OC)OCO2 (stereo not drawn)	x	x	x	x	x	27.6
Cc1cc(Cl)cc(C)c1OCCOCCNCc1ccccc1	-5.9	-4.9	31.4*	1.4	-7.1	-16.2
O=S(=O)(c1cccc(Cl)c1)c1nnn2c1nc(NC1CCCC1)c1sccc12	-7.7	-72.2*	6.0	0.1	8.4	-3.2
COc1ccc(-c2noc(CSc3nnc(C)n3-c3ccc(C)cc3)n2)cc1	-0.2	-4.3	5.8	-1.1	-7.1	-1.9
NC(=O)C(OC(=O)CNS(=O)(=O)Cc1ccccc1)c1ccccc1 (stereo not drawn)	x	x	x	x	x	0.5
CSc1ccc(-c2nnc(NC(=O)c3ccc4c(c3)OCCO4)o2)cc1	-1.6	-7.5	3.1	-0.2	3.7	-6.5
CCCCN1C2CCCC1CC(NC(=O)c1cccc(OC)c1)C2 (stereo not drawn)	-7.5	-5.4	0.2	0.4	11.1	-9.2
CCc1ccccc1NC(=O)NC1CC2CCC(C1)N2Cc1ccco1 (stereo not drawn)	7.8	5.6	0.2	-0.3	1.7	-1.4
COc1cc(C)c(C(C)C)cc1S(=O)(=O)N1CCN(C)CC1	-9.0	-45.7*	1.0	0.2	-6.0	-1.6
Cc1ccc(C(=O)O)cc1N1C(=O)c2cccc3c([N+](=O)[O-])ccc(c23)C1=O	-1.1	-3.5	6.9	1.7	11.7	9.2
CC(C)c1nnc(NC(=O)c2cc(=O)c3cc(Cl)cc(Cl)c3o2)s1	x	x	x	x	x	-34.7*
CCOc1nc(Nc2ccc(OC)cc2OC)nc(OCC)n1	-5.2	-30.8*	6.0	0.0	-4.5	-6.0
CN1CCCCCC1=NCCCn1cnc2c1c(=O)[nH]c(=O)n2C	x	x	x	x	x	7.7
O=C1/C(=C/c2ccc(Br)cc2)C(c2ccccc2)Oc2ccccc21 (stereo not drawn)	x	x	x	x	x	-2.3
SMILES	D1 PAM	D1 antag	D1 agonist	TRHR ag	TRHR PAM	LDHA inh
CCS(=O)(=O)CCn1c([N+](=O)[O-])cnc1C	2.4	-18.4	0.0	0.4	37.5*	-3.2
O=C(NCc1nnc(SCC(=O)N2CCC(Cc3ccccc3)CC2)o1)c1ccccc1F	-0.8	-10.5	33.3*	-0.1	-0.4	-5.9
Cc1ccc(C2C(C(=O)c3ccco3)=C(O)C(=O)N2c2ncccn2)cc1 (stereo not drawn)	-2.7	-7.3	4.2	0.7	-1.7	-6.7
COc1ccccc1CC(=O)Nc1ccc2c3c(cccc13)CC2	x	x	x	x	x	17.0
COc1ccccc1-n1nnnc1SCC(=O)N(C)C1CCS(=O)(=O)C1 (stereo not drawn)	-0.2	-37.6*	1.0	0.5	0.8	-1.4
Nc1nnc(SCC(=O)Nc2ccc(Cl)c(C(=O)O)c2)s1	-1.1	11.9	2.5	0.4	4.4	-9.7
CCC(C)c1ccccc1OCCOCCN1CCCC1 (stereo not drawn)	-17.9	-30.0*	10.1	-0.3	-4.0	-16.8
Cc1ccc(C(=O)Nc2nnc(S(=O)(=O)N3CCCCCC3)s2)cc1	-2.9	-1.9	0.9	-0.2	4.7	-2.9
CC(=O)c1ccc(NC(=O)Nc2ccc(Cl)cc2)cc1	-5.2	-35.2*	29.9	-0.5	-3.8	-8.8
Cc1cc(C(=O)Cn2nc(C(=O)O)c3ccccc3c2=O)c(C)[nH]1	x	x	x	x	x	1.6
Cc1ccc(-n2nc(C(=O)Nc3ccc(F)cc3F)c3c4ccccc4n(C)c3c2=O)cc1	4.8	-0.4	-0.1	0.3	4.5	-5.2
CCN(C(=O)CSc1ncnc2ccccc12)c1ccccc1	x	x	x	x	x	9.2
COC(=O)C1=CN(Cc2cccs2)C=C(C(=O)OC)C1c1ccc(Cl)c(F)c1	x	x	x	x	x	1.0
COc1cc(OC)cc(C(=O)NC2CC3CCC(C2)N3Cc2ccco2)c1 (stereo not drawn)	-11.3	-34.5*	0.1	-0.4	-2.6	-6.2
Cc1c(NC(=O)c2ccccc2F)cccc1-c1nc2cccnc2s1	-1.7	-79.5*	-1.2	-1.5	11.1	-0.9
Cc1cc2c(c(SCC(=O)Nc3ccccc3)n1)C(=O)OC2	x	x	x	x	x	-37.2*
Cn1ccc(C(=O)Oc2ccc(C(=O)Nc3ccc(F)cc3F)cc2)n1	-2.6	-43.8*	12.3	0.5	-4.2	-5.1
COc1ccc(C(=O)N2CCN(c3ccccn3)CC2)cc1	-3.1	2.9	0.7	0.6	-6.5	0.0
O=C(c1cccs1)N1CCCc2cc(NS(=O)(=O)c3ccc(Br)cc3)ccc21	-0.1	-39.9*	1.4	-0.4	-2.8	-3.9
CCCCc1c(C)c2ccc(OCC(C)=O)c(C)c2oc1=O	x	x	x	x	x	13.4
CC(C)=CCNc1ncnc2c1c(C#N)cn2C1OC(CO)C(O)C1O (stereo not drawn)	x	x	x	x	x	-52.5*
Cc1csc(C2=C(O)CN(CCc3ccccc3)C2=N)n1	-10.2	-39.6*	-0.4	-0.2	3.3	-1.7
C=CCNC(=O)C1CCN(Cc2ccc(F)cc2)CC1	x	x	x	x	x	9.5
COc1ccccc1NC(=O)CN1CCN(C(=O)C2CCCO2)CC1 (stereo not drawn)	1.3	-22.5	2.9	-0.3	31.6*	6.7
CC(NC(=O)Nc1ccc(F)cc1)C(c1cccs1)N1CCCC1 (stereo not drawn)	-10.3	7.3	72.4*	1.1	-1.8	-8.4
O=C(NCc1ccc(F)cc1)c1cnc2n(c1=O)CCS2	-2.9	-36.7*	0.5	-0.2	1.0	-7.1
